# Assay outcomes deposited in PubChem by National Center for Advancing Translational Sciences (NCATS).
# An excerpt weighted towards active compounds, which were near 13% of everything screened.
# HCV inh – inhibitors of hepatitis C virus infection; Huh7.5.1 HCVcc-Cre infection, luciferase reporter, 44 h; Potency, µM (titrated, usually from 41.8 µM), without a hit: at the highest dose activity change, negative = inhibition, most hits filed as inhibitors; actives 3.4% (n = 340,000); AID 651820; also: potency is read from the fitted curve at half-maximal effect
#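 HCVcc-Cre virus at an moi near 0.5 was added right after compound to cells cultured 4 h from seeding (1,000 cells/well). Luciferase activity was determined 44 h later, 15 min after substrate addition at RT.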
# Pf growth 48h – P. falciparum growth inhibition at 48 hours (one generation); P. falciparum luciferase growth in erythrocytes, 48 h; Potency, µM (series often up to 28.7 µM), for the others: at the highest dose activity change, negative = inhibition, usual class: inhibitors; actives 5.9% (n = 310,000); also: potency is read from the fitted curve at half-maximal effect
#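 Read-out is firefly luciferase luminescence from an integrated reporter in P. falciparum, so falling signal marks reduced parasite growth. Infected erythrocytes were at 2% hematocrit and 0.1% parasitemia (final) in Albumax-supplemented RPMI 1640.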
# HCMV inh – blocks human cytomegalovirus replication | HFF cells, HCMV-luciferase reporter, 72 h; active compounds read low | activity change, negative = inhibition, % at 57.5 µM | actives 4.5% (n = 410,000) | AID 1259415; in the data active = activity change below about -60%; inconclusive = no clear call, values can overlap the other calls; inactive = above about -39%
#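 Human foreskin fibroblasts infected with luciferase-reporter HCMV at MOI 1 PFU/cell, compounds at two doses. Luciferase measured 72 h post infection; normalized to buffer-only basal and Salinomycin (10uM) controls.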
# Pf growth 96h – P. falciparum growth inhibition at 96 hour, primary screen for plastid delayed-death inhibitors; P. falciparum luciferase reporter growth, 96 h; Potency, µM (series often up to 28.7 µM), for the others: top-dose activity change, negative = inhibition, actives largely listed as inhibitors; actives 6.9% (n = 320,000); AID 504834; also: potency is read from the fitted curve at half-maximal effect
#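 Luminescence readout: decreased luciferase signal marks inhibited growth of reporter-expressing P. falciparum in infected red cells (2% hematocrit, 0.05% parasitemia final), exposed to compound two generations (96 h, 37 C, 5% CO2).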
# * = called active by the depositor; ? = inconclusive; . = no result given. Unless noted, calls follow the shape of the dose curve; as a rule, active = well fitted inhibition curve with a large enough effect; inconclusive = small, poorly fitted or top-dose-only effect, or another doubt; inactive = no such curve, though single readings can be large or run the other way. % is scaled to controls: 0 for no effect and ±100 for the full control effect.
SMILES,HCV inh,Pf growth 48h,HCMV inh,Pf growth 96h
COc1ccccc1C/C(N)=N/OC(=O)c1cccc([N+](=O)[O-])c1C,10µM*,9.28µM*,29.8,33.2%
CN(Cc1ccccc1)c1ccc(-c2nc(-c3ccncc3)no2)cc1[N+](=O)[O-],.,.,-15.8,.
COC(=O)c1c(NC(=O)CN2CCC3(O)CCCCC3C2c2cc(OC)ccc2OC)sc(C)c1C (stereo unspecified),?,?,-29.2,10.4µM*
COCC(=O)N[C@H]1CC[C@@H](CC(=O)NCc2ccccc2OC)O[C@@H]1CO,.,.,-11.9,.
Cc1nc2ccccn2c1-c1csc(Nc2ccc(C(=O)O)cc2)n1,18.2%,?,?,?
COc1ccccc1N(C)S(=O)(=O)c1ccc(Cl)c(C(=O)NC2=NCCS2)c1,-6.8%,-21.9%,?,?
CCCCn1c(=NC(=O)c2cccnc2)c(C#N)cc2c(=O)n3cccc(C)c3nc21,?,.,-37.0,?
CCN(c1nc(N)c(C(=O)N=C(N)N)nc1Cl)C(C)C,?,.,-62.0*,.
CCNC(=S)NCc1ccc(Cl)cc1,-0.4%,.,33.5,.
CCOC(=O)c1c(-c2ccc(C)cc2C)csc1NC(=O)c1ccccc1Cl,.,.,-5.5,.
COc1ccc(S(=O)(=O)N2CCN(C(=O)COc3ccc4c(C)cc(=O)oc4c3)CC2)cc1,-19.7%,?,?,4.65µM*
COc1ccccc1NC(=O)CN1CCN(CC(=O)Nc2ccc(S(N)(=O)=O)cc2)CC1,-24.8%,-11.3%,-64.3*,25.0%
Cc1cccc(NC(=O)C2CCN(S(=O)(=O)c3c(C)[nH]c(=O)[nH]c3=O)CC2)c1,21.7%,46.3%,14.8,13.1µM*
O=C(NCCc1ccccc1)c1nc2nc(-c3cccs3)cc(C(F)(F)F)n2n1,10µM*,-24.8%,64.9,?
O=C(CC1C(=O)N(c2ccccc2)C(=O)N1Cc1ccco1)Nc1ccccc1 (stereo unspecified),18.0%,13.4%,13.6,14.7µM*
O=C(c1c[nH]c(C(=O)N2CCN(c3ccccc3F)CC2)c1)c1cccc(Cl)c1Cl,25.1µM*,0.0%,-19.3,?
Cc1ccc(N2CCN(C(=O)c3cccn4c(=O)c5ccc(Cl)cc5nc34)CC2C)cc1 (stereo unspecified),.,.,-9.7,.
Cc1ccc(-c2nnc(SCc3ccccc3)o2)cc1,.,.,5.6,.
COc1ccc2nc(NC(=O)c3ccc(-n4nc(C)cc4C)cc3)sc2c1,-19.3%,?,-105.8*,20.1%
Cc1ccc(C(=O)N2CCC3(CC2)Oc2ccc(F)cc2C(=O)C32CC(c3ccc(Cl)cc3)=NO2)s1 (stereo unspecified),16.3%,?,28.8,?
Cc1cc(C)c(COc2ccc(/C=N/n3c(C)n[nH]c3=S)cc2)c(C)c1,8.3%,11.7µM*,19.6,11.9%
Clc1ccc(-c2nnc(N3CCCC3)nn2)cc1,-3.4%,0.37µM*,74.0,0.586µM*
COc1ccccc1NC(=O)c1nc(SCc2ccc(F)cc2)ncc1Cl,.,.,17.9,.
CC(C)CN(C(=O)COC(=O)c1c2c(nc3ccccc13)CCC2)c1c(N)n(Cc2ccccc2)c(=O)[nH]c1=O,?,8.28µM*,.,6.57µM*
COc1ccc(C2c3c(ncn(CCN4CCOCC4)c3=N)Oc3ccc4ccccc4c32)cc1OC (stereo unspecified),?,4.15µM*,-11.1,0.586µM*
SMILES,HCV inh,Pf growth 48h,HCMV inh,Pf growth 96h
Cc1ccc(C(=O)NCCn2cc(SCC(=O)Nc3nnc(C)s3)c3ccccc32)cc1,?,.,-20.7,4.15µM*
N/C(Cc1ccc([N+](=O)[O-])cc1)=N\OC(=O)CC1CCCCC1,-3.0%,13.1µM*,25.9,?
CCOC(=O)c1sc2ccccc2c1S(=O)(=O)N1CCN(c2cccc(C)c2C)CC1,.,.,6.8,.
COc1ccc2cc([C@@H](C#N)C3CCCC3)ccc2c1,.,.,0.8,.
CC1(C)C(=O)CC[C@@]2(C)C1=CCC1C2CC[C@]2(C)C(=O)CCC12 (stereo partly specified),12.0%,.,19.1,.
O=C(C1CCC1)N1CCc2cc(S(=O)(=O)N3CCN(c4ccccc4)CC3)ccc21,.,.,-38.4,.
COc1ccc(CN2C(=O)C(Cc3ccccc3)Nc3ncnc(N4CCc5ccccc5C4)c32)cc1 (stereo unspecified),-21.8%,7.38µM*,.,5.22µM*
